# Results published in PubChem BioAssay AID504329 (Southern Research Specialized Biocontainment Screening …, 2011).
# Among all 340,000 compounds or so, about 1,000 (0.29%) were called active. Rule as the data show it: inconclusive = inhibition above about 27% without an active follow-up result; inactive = below that. These entries were drawn from the full list. Potency and affinity values are given separately.
# Assay: NS1A inhibition, H1N1 influenza, cell based functional assay (AID 504329)
# Settings: percent inhibition, at 12.5 µM, stronger effect = higher value
row,SMILES,inhibition
1,COc1ccccc1CNC(=O)Cn1cc([N+](=O)[O-])ccc1=O,-14% (inactive)
2,Cc1cccnc1Nc1nc(-c2ccccc2)cs1,-4.02% (inactive)
3,Cc1cccc(Nc2nc(-c3cccs3)cs2)n1,8.74% (inactive)
4,Cc1cccnc1Nc1nc(-c2ccc(O)cc2)cs1,5.7% (inactive)
5,c1ccc(Nc2nc(-c3ccccn3)cs2)cc1,8.8% (inactive)
6,CCCc1nnc(NC(=O)CCC(=O)N2CCN(CCOC(c3ccccc3)c3ccccc3)CC2)s1,0.42% (inactive)
7,O=CNCC(=O)NC1CCCCCC1,-2.65% (inactive)
8,Cc1ccc(OCC(=O)N/N=C/c2cccnc2)cc1C,-11% (inactive)
9,O=C1NC(=O)C(CC(=O)N(c2ccccc2)C2(C(=O)NC3CCCC3)CCCCC2)N1 (stereo not given),-0.63% (inactive)
10,CC(Oc1ccc(Cl)cc1Cl)C(=O)Nc1ccc(N2CCN(C)CC2)cc1 (stereo not given),9.83% (inactive)
11,CCOC(=O)N1CCN(C2=C(NS(=O)(=O)c3ccc(NC(C)=O)cc3)C(=O)c3ccccc3C2=O)CC1,12.4% (inactive)
12,Cc1ccc(S(=O)(=O)NCC(=O)N2CCN(c3ccccc3F)CC2)cc1,11.9% (inactive)
13,CCN1CCN(C2=C(NS(=O)(=O)c3ccc(C)cc3)C(=O)c3ccccc3C2=O)CC1,10.6% (inactive)
14,Cc1ccc(S(=O)(=O)Nc2nc3ccccc3nc2N2CCN(c3ccccc3F)CC2)cc1,-0.57% (inactive)
15,Cc1ccc(S(=O)(=O)CC(=O)N2CCN(c3ccccc3F)CC2)cc1,2.84% (inactive)
16,CCOC(=O)N1CCN(C2=C(NS(=O)(=O)c3ccccc3)C(=O)c3ccccc3C2=O)CC1,18.6% (inactive)
17,CC(=O)Nc1ccc(S(=O)(=O)NC2=C(N3CCN(Cc4ccccc4)CC3)C(=O)c3ccccc3C2=O)cc1,12.6% (inactive)
18,CCN1CCN(C2=C(NS(=O)(=O)c3ccccc3)C(=O)c3ccccc3C2=O)CC1,-3.88% (inactive)
19,CC(C)(C)NC(=O)C12CC3CC(CC(Cl)(C3)C1)C2,1.34% (inactive)
20,O=C(COC(=O)c1ccc(Br)c(S(=O)(=O)N2CCOCC2)c1)NC1CC1,-5.17% (inactive)
21,CCOC(=O)c1cc(S(=O)(=O)NC2CCC(C)CC2)cn1C (stereo not given),-6.39% (inactive)
22,CCCOc1ccc(NC(=O)C(=O)NCCCn2ccnc2)cc1,-6.26% (inactive)
23,Cc1cccc(Oc2cnn(C(C)(C)C)c(=O)c2Cl)c1,-1.49% (inactive)

row,SMILES,inhibition
1,O=C(O)CCCNc1cc(N2CCN(C(=O)c3ccco3)CC2)c2noc3c2c1C(=O)c1ccccc1-3,25.1% (inactive)
2,CCOC(=O)N1CCN(c2ccccc2O)CC1,-11.3% (inactive)
3,CN1CCN(c2ccc(Cl)cc2NC(=O)CC2OC(=O)c3ccccc32)CC1 (stereo not given),-6.08% (inactive)
4,CC(=O)OCCNc1cc(Sc2nc3ccccc3[nH]2)c2nonc2c1[N+](=O)[O-],-9.31% (inactive)
5,CCOC(=O)c1c(C)oc2c1C(=O)c1ccccc1C2=O,15.3% (inactive)
6,CCOC(=O)N1CCN(c2cc(NCCO)c([N+](=O)[O-])c3nonc23)CC1,-0.42% (inactive)
7,CCOC(=O)c1c(C)nc2c(c1-c1ccccc1)C(=O)c1ccccc1-2,-17.6% (inactive)
8,O=C1c2ccccc2-c2c1cccc2C(=O)N1CCN(C(=O)c2ccco2)CC1,0.55% (inactive)
9,CCOC(=O)CC(=O)CSc1nc(C)nc2c1oc1ccccc12,2.82% (inactive)
10,O=C(NCCCN1CCOCC1)C(=O)NCC1OCCCN1S(=O)(=O)c1cc(F)ccc1F (stereo not given),-1.53% (inactive)
11,COC(=O)c1cc(C)sc1NC(=S)N1CCN(CCc2ccccc2)CC1,4.17% (inactive)
12,CCN1CCN(c2ccc(NC(=O)c3ccc4c(c3)OCCO4)cc2C)CC1,-4.06% (inactive)
13,COc1cccc(CCc2nc3ccccc3c(=O)n2N)c1,-4.28% (inactive)
14,COc1ccc(S(=O)(=O)n2nc(-c3ccc(Cl)cc3)cc2N)cc1,2.77% (inactive)
15,CCN(CC(=O)Nc1c(F)cccc1F)C(=O)c1cc([N+](=O)[O-])ccc1N1CCOCC1,-7.79% (inactive)
16,Cc1cc(C)nc(NS(=O)(=O)c2ccc(NC(=S)NC(=O)C3CCCC3)cc2)n1,-7.03% (inactive)
17,COC(=O)c1ccccc1NC(=O)N1CCN(c2ccc(OC)cc2)CC1,12% (inactive)
18,COc1cc(-c2cc(C(=O)OCC(=O)NC3CC3)c3ccccc3n2)cc(OC)c1OC,-4.4% (inactive)
19,COc1ccc(C(=O)Nc2cnn(Cc3c(F)cccc3Cl)c2)cc1OC,-4.35% (inactive)
20,O=C(N[C@H]1CP(=O)(Oc2ccccc2)O[C@H](COCc2ccccc2)[C@H]1O)C(Cl)(Cl)Cl (stereo not given in full),-20.9% (inactive)
21,CCOC(=O)c1cnc2ccc(C)cc2c1NCCN1CCOCC1,-11.3% (inactive)
22,CCOC(=O)c1ccc2ncc(C(=O)OCC)c(Nc3ccc(N4CCOCC4)cc3)c2c1,28.6% (inactive)
